# Values joined by “and” are separate entries in the source; they are usually repeats but may differ in a detail not shown here. Identical values can stand only once. Active and inactive are the calls of the source.
# What was measured:
# [1] = test system: Plasmodium falciparum Sir2 (PF13_0152, Sir2A); experiment: pfSir2 binders on small-molecule microarrays, primary screen, biochemical, small-molecule microarray, 635 nm fluorescence (AID 1098); settings: small-molecule microarray binding, fluorescence 635 nm; higher = more signal;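 also: score merges spot fluorescence intensity with its signal-to-noise ratio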
# [2] = small-molecule microarray binders of probe aDKK1, primary screen, biochemical, biotinylated probe, 635/667 nm fluorescence (AID 1099); settings: higher = more signal;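 also: score merges 667nm spot fluorescence with signal to noise across triplicate slides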
# [3] = small-molecule microarray binders of probe aCHRDL2, primary screen, biochemical, biotinylated probe, 635/667 nm fluorescence (AID 1100); settings: higher = more signal
# [4] = splicing luciferase reporter signal modulators, primary screen, spliceosome inhibition project, cell-based, HEK293, splice +/- reporter (AID 1101); settings: luminescence, 24 h, higher = more signal, called active from +8 up or from −8 down;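 also: HEK293 cells carrying a splicing-competent luciferase reporter gene; test concentration not given here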
# [5] = target: Fibroblast growth factor 10 (Homo sapiens) (UniProt O15520); experiment: FGF10 binders on small-molecule microarrays, primary screen, biochemical, small-molecule microarray, 635 nm fluorescence (AID 1102); settings: FGF10 binding, fluorescence 635 nm, higher = more signal
# Fibroblast growth factor 10 (Homo sapiens), sequence (O15520 whole entry, looked up): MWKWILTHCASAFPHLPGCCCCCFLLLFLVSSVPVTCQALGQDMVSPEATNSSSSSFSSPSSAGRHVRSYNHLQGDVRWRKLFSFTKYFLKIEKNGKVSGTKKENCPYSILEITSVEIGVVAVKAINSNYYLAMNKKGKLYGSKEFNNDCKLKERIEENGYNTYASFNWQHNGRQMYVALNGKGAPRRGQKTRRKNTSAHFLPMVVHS
# [6] = test system: glycogen synthase kinase-3 (GSK3A per assay name; protocol says GSK3B); experiment: GSK3 binders on small-molecule microarrays, primary screen, biochemical, small-molecule microarray, 635 nm fluorescence, GSK3A (AID 1103); settings: small-molecule microarray binding, fluorescence 635 nm; higher = more signal; also: the record names both GSK3A and GSK3B
# [7] = target: Epidermal growth factor receptor (Homo sapiens) (UniProt P00533); experiment: EGFR binders on small-molecule microarrays, primary screen, biochemical, small-molecule microarray, 635 nm fluorescence (AID 1104); settings: EGFR binding, higher = more signal;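 also: score merges 667 nm emission intensity with spot signal to noise over triplicate slides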
# Epidermal growth factor receptor (Homo sapiens), sequence (P00533 whole entry, looked up): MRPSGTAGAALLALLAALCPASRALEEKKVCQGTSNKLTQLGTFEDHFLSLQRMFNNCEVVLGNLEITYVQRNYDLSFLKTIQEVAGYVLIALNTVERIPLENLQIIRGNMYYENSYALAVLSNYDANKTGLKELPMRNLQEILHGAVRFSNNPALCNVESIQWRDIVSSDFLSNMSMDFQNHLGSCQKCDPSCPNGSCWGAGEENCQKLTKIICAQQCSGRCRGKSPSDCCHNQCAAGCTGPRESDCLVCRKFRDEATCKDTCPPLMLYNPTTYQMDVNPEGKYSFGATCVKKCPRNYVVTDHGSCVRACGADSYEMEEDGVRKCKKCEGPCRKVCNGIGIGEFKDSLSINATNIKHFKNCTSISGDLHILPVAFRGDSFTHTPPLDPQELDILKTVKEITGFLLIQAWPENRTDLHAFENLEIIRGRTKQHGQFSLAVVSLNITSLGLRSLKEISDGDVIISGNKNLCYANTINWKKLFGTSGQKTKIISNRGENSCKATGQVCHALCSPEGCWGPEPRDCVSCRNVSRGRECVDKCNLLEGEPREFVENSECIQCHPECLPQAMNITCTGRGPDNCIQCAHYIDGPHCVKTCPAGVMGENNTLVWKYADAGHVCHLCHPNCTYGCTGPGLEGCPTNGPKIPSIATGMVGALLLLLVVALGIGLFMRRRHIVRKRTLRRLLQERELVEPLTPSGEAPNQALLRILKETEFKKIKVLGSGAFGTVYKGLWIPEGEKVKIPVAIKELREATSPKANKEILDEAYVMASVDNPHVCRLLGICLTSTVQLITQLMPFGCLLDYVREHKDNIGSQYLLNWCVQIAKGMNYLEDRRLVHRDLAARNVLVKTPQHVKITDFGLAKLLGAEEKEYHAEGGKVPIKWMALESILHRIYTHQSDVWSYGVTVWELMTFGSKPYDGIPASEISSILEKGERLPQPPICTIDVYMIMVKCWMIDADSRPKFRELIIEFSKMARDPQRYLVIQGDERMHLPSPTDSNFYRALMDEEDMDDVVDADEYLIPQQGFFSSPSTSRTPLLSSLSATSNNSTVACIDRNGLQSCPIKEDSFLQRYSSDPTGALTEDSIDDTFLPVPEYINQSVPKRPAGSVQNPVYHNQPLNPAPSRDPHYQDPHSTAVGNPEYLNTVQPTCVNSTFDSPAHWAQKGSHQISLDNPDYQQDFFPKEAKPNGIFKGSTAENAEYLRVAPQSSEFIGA
# [8] = target: Follistatin-related protein 3 (Homo sapiens) (UniProt O95633); experiment: FSTL3 binders on small-molecule microarrays, primary screen, biochemical, small-molecule microarray, 635 nm fluorescence (AID 1105); settings: FSTL3 binding, higher = more signal;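 also: score merges emission near 667 nm and signal to noise per printed spot across three slides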
# Follistatin-related protein 3 (Homo sapiens), sequence (O95633 whole entry, looked up): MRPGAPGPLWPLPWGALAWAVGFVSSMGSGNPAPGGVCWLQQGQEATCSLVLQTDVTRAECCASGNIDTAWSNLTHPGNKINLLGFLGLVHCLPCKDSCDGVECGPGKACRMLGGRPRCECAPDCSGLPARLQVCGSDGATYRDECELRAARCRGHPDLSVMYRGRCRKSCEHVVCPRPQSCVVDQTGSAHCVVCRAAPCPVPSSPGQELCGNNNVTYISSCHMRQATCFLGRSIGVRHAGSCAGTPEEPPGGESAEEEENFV
# [9] = target: Dickkopf-related protein 1 (Homo sapiens) (UniProt O94907); experiment: DKK1 binders on small-molecule microarrays, primary screen, biochemical, small-molecule microarray, 635 nm fluorescence scan (AID 1106); settings: DKK1 binding, higher = more signal;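 also: score merges emission near 667 nm with signal to noise over three replicate slides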
# Dickkopf-related protein 1 (Homo sapiens), sequence (O94907 whole entry, looked up): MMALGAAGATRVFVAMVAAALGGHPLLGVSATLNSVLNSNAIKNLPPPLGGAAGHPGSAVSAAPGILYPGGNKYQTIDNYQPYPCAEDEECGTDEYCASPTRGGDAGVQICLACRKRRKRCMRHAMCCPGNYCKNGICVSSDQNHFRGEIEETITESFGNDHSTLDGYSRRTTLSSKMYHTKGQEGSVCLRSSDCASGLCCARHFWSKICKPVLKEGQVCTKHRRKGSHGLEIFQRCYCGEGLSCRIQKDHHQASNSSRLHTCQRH
# [10] = test system: Inhibin beta A chain (activin A); experiment: INHBA (activin A) binders on microarrays, primary screen, biochemical, small-molecule microarray, 635 nm fluorescence scan (AID 1107); settings: small-molecule microarray binding, higher = more signal;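 also: mouse activin A protein probed at 4.33 µg/mL on printed slides; score merges bound-protein fluorescence near 667 nm with spot signal-to-noise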
# [11] = test system: Human papillomavirus type 1a protein E7 (residues 44-93); experiment: HPV1a E7 fragment binders on microarrays, primary screen, biochemical, small-molecule microarray, residues 44-93, 635 nm fluorescence (AID 1108); settings: small-molecule microarray binding, fluorescence 635 nm; higher = more signal;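 also: E7 fragment applied at 1 µg/mL in TBST for 1 h at 4 C; score combines spot fluorescence with its signal to noise ratio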
# [12] = modulators of HCV replicon luciferase signal, primary screen, HCV replication inhibitor project, Huh7 cells, luciferase reporter (AID 1109); settings: 48 h, higher = more signal;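 also: huh7 hepatoma cells harbouring a luciferase neomycin HCV replicon reporter; luciferase luminescence as measure of HCV replicon replication; test concentration not given here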
# [13] = target: Left-right determination factor 2 (Homo sapiens) (UniProt O00292); experiment: LEFTY2 binders on small-molecule microarrays, primary screen, biochemical, small-molecule microarray, 635 nm fluorescence scan (AID 1110); settings: LEFTY2 binding, higher = more signal
# Left-right determination factor 2 (Homo sapiens), sequence (O00292 whole entry, looked up): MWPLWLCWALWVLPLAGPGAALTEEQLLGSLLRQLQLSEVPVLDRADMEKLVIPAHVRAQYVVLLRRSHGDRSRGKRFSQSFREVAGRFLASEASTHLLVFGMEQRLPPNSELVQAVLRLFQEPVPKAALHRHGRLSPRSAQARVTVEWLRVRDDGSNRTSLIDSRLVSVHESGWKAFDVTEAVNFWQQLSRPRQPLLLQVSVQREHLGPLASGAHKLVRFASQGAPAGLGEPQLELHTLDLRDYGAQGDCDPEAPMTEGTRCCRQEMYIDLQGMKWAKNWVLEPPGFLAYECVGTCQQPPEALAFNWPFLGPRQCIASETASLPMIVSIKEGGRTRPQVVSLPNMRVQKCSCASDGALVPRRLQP
# [14] = target: Calmodulin-1 (Homo sapiens) (UniProt P0DP23); experiment: CALM1 binders on microarrays, EGTA buffer, profiling panel, biochemical, small-molecule microarray, Cy5-labelled CALM1 (AID 1111); settings: Cy5-CALM1 binding fluorescence, higher = more signal;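 also: labelled calmodulin applied in Tris saline Tween buffer holding calcium plus EGTA and DTT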
# [15] = target: Calmodulin-1 (Homo sapiens) (UniProt P0DP23); experiment: calcium-bound CALM1 binders on microarrays, profiling panel, artefact control for SMM control-protein annotation, biochemical, small-molecule microarray, Cy5-labelled CALM1, plus calcium (AID 1112); settings: Cy5-CALM1 binding fluorescence, higher = more signal;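 also: score merges spot fluorescence with signal to noise from triplicate slides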
# [16] = small-molecule microarray binders of probe aWnt5a, primary screen, biochemical, biotinylated probe, 635/667 nm fluorescence (AID 1113); settings: higher = more signal;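 also: score merges 667 nm fluorescence intensity with signal-to-noise per printed feature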
# [17] = small-molecule microarray binders of probe aShh, primary screen, biochemical, biotinylated probe, 635/667 nm fluorescence (AID 1114); settings: higher = more signal;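 also: probe is biotin-labelled aShh protein from a stem cell growth factor screen; measures binding of labelled protein to compounds printed on the slide; score merges feature fluorescence at 667 nm with signal-to-noise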
# [18] = small-molecule microarray binders of probe aNog, primary screen, biochemical, biotinylated probe, 635/667 nm fluorescence (AID 1115); settings: higher = more signal;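 also: probe is biotinylated aNog protein used at 0.15 µg/mL for 1 h at 4 C; z-score combines 667 nm fluorescence of each spot with its signal to noise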
# [19] = target: Torsin-1A-interacting protein 1 (Homo sapiens) (UniProt Q5JTV8); experiment: LAP1 binders from COS7 cell lysate, primary screen, small-molecule microarray, 635/667 nm fluorescence (AID 1116); settings: COS7-hLAP1 lysate binding, 635 nm fluorescence, higher = more signal
# Torsin-1A-interacting protein 1 (Homo sapiens), sequence (Q5JTV8 whole entry, looked up): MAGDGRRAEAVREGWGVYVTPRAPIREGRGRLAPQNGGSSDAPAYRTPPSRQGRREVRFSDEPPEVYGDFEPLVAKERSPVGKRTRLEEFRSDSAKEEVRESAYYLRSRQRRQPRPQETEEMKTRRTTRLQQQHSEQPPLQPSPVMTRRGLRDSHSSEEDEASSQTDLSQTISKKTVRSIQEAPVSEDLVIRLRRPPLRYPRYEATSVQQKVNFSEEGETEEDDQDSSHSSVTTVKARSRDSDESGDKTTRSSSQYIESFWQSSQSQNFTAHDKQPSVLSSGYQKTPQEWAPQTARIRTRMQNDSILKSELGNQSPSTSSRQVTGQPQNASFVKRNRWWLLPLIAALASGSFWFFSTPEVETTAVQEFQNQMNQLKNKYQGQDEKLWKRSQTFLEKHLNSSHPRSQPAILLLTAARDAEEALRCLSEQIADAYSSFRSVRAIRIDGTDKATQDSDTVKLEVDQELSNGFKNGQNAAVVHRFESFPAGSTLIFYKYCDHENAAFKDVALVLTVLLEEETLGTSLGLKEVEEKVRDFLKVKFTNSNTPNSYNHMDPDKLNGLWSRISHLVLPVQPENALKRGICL
# [20] = target: Alpha-bungarotoxin (Bungarus multicinctus) (UniProt P60615); experiment: alpha-bungarotoxin binders on microarray, profiling panel, artefact control for SMM control protein annotation, biochemical, small-molecule microarray, Alexa647 label, 635/667 nm fluorescence (AID 1117); settings: alpha-BTX-A647 binding fluorescence, higher = more signal
# Alpha-bungarotoxin (Bungarus multicinctus), sequence (P60615 whole entry, looked up): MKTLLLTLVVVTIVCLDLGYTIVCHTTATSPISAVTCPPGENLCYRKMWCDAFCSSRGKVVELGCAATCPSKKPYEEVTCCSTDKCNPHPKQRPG
Structure (SMILES),composite z-score [1],composite z-score [2],composite z-score [3],z-score [4],composite z-score [5],composite z-score [6],composite z-score [7],composite z-score [8],composite z-score [9],composite z-score [10],composite z-score [11],z-score [12],composite z-score [13],composite z-score [14],composite z-score [15],composite z-score [16],composite z-score [17],composite z-score [18],composite z-score [19],composite z-score [20]
C=CCN(C(=O)C(c1cccs1)N(CCOCCO)C(=O)/C=C\C(=O)O)c1ccc(OC)cc1 (stereo not given),-1.53 and -0.0146,-0.626 and -0.357,-0.183 and 0.97,-1.88 (inactive) and -1.58 (inactive),-0.934 and -0.942,-0.903 and -0.645,-0.254 and -1.5,-0.603 and -1.07,-0.151 and -2.76,-0.539 and -0.186,-2.11 and -1.15,1.49 and 0.42,0.0612 and -1.47,-0.328 and -1.13,-0.0309 and 0.36,-0.214 and -0.232,-0.291 and -0.138,-0.636 and 0.146,-0.618 and -0.178,-0.744 and -2.86
CC(C)OC(=O)C=C1C[C@@H](c2cccc(C(F)(F)F)c2)O[C@@H](c2cccc(C(F)(F)F)c2)O1,0.937 and 1.55,0.326 and -0.186,0.605 and -0.185,1.12 (inactive) and -1.24 (inactive),-0.135 and -0.527,0.335 and 0.267,-1.14 and -1.45,-0.815 and -1.39,-0.49 and -0.776,-0.347 and -0.587,1.34 and 0.979,-1.55 and -2.35,-0.906 and -0.656,1.21 and 0.297,0.831 and 0.224,0.0433 and -0.218,0.04 and -0.162,0.509 and 0.655,1.03 and 0.0622,0.613 and 0.269
C=C[C@H](OC)[C@@H](O)c1ccc(O)c(F)c1,1.2 and -1.38,-0.48 and -0.349,0.7 and 0.65,-0.257 (inactive) and 0.0293 (inactive),-1.35 and -1.61,-2.09 and -1.69,-2.36 and -1.75,-1.89 and -1.94,-2 and -1.4,-1.87 and -1.2,-1.18 and -1.38,0.156 and -0.114,-2.27 and -2.63,-1.27 and -0.866,-0.625 and -0.713,-0.244 and -0.356,-0.262 and -0.282,-0.173 and -0.8,-0.753 and -1.81,-1.36 and -0.191
CCOC(=O)[C@H](CC(C)C)NC(=O)CCC1CC(OC(=O)NCc2cccc3ccccc23)CC2(CCCC(COC(=O)NCc3ccccc3)O2)O1 (stereo not given in full),0.929,-0.299,-0.103,-2.18 (inactive),-0.242,-0.97,-0.152,-0.499,-0.311,0.493,-0.931,-0.132,-0.0479,-0.195,-0.559,-0.152,-0.282,-0.0029,-0.61,-0.274
C=CC[C@@H](O)c1ccc(O)c2ccccc12,1.35 and 1.41,-0.05 and -0.227,-0.0013 and -0.333,-0.879 (inactive) and 3.08 (inactive),0.991 and 1.34,0.797 and 1.25,1.33 and 1.15,1.2 and 1.43,0.817 and 1.14,1.38 and 0.954,0.837 and 1.21,-1.89 and -2.65,0.723 and 0.901,-1.52 and -0.403,-1.59 and -1.41,-0.101 and -0.0704,0.296 and -0.0553,-0.369 and -0.55,0.848 and 0.0091,2.05 and 1.17
CO[C@H]1COC(=O)[C@H](C)NC(=O)CC=C[C@@H](C)[C@H](OC)COC(=O)CC=C[C@@H]1C,0.523,-0.785,-1.62,0.506 (inactive),0.504,1.04,1.49,1.45,1.62,1.68,-1.05,-0.885,0.955,-0.884,-0.822,-0.0944,-0.0337,-0.198,0.169,-0.0006
C=CCN(Cc1ccccc1)C(=O)C1N(CCCCCCO)C(=O)C2C(C(=O)O)C3C=CC21O3 (stereo not given),0.751 and 0.912,-0.0659 and -0.197,0.991 and 0.926,-0.679 (inactive) and -1.35 (inactive),-1.02 and -2.08,-0.973 and -1.08,-1.7 and -1.71,-1.49 and -1.67,-1.79 and -4,-1.29 and -2.29,-0.352 and -1.02,0.0022 and 0.118,-2.37 and -4.16,-0.326 and -0.505,0.498 and 0.722,-0.219 and -0.332,-0.0709 and -0.0035,-0.0211 and -0.316,0.193 and 0.0816,-1.13 and -1.12
COC(=O)C1=C(C)N(Cc2ccccc2)C2=C(C(=O)c3ccccc3)[C@H](c3ccccc3)[C@@](O)(C(=O)OC)C(=O)N2[C@@H]1c1ccccc1,0.419 and 0.36,-0.0581 and -0.208,-0.178 and -0.433,-1.7 (inactive) and 0.839 (inactive),0.654 and 0.495,0.739 and 0.519,0.392 and 0.353,0.626 and 0.53,0.638 and 0.349,-0.0471 and -0.0052,1.15 and 0.774,-2.05 and 0.964,0.32 and 0.577,0.046 and -0.136,-0.373 and -0.51,-0.176 and -0.1,-0.137 and -0.0626,-0.31 and 0.0197,0.202 and 0.17,-0.115 and -0.0752
C=CCN(C(=O)C(c1cccs1)N(C(=O)/C=C\C(=O)O)C(C)(C)CO)C(C)(C)C (stereo not given),-0.387 and -0.159,-0.136 and -0.239,0.784 and 0.498,-1.67 (inactive) and -1.52 (inactive),-1.22 and -1.16,-0.489 and -0.532,-0.928 and -0.661,-1.54 and -1.07,-1.53 and -1.58,-0.792 and -0.643,-0.453 and -0.0211,-0.0094 and 0.0766,-2.3 and -1.73,-0.243 and -0.782,-0.403 and 0.164,-0.124 and -0.197,-0.0553 and -0.0769,0.945 and 0.25,0.78 and -0.351,0.489 and 0.895
